This note sets out measurements from PubChem BioAssay AID431 (Sanford-Burnham Center for Chemical Genomics, 2006).

The structures appear in SMILES notation. About 1,100 (1.7%) of roughly 63,000 compounds were called active.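 Rule for the calls: active = compounds whose percent cytotoxicity in the single-dose primary screen, scaled between solvent and toxic-drug controls, exceeds 50; inactive = the rest.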 Only a selection was taken, and actives are over-represented in it overall. Potency and affinity values are given separately.

The assay can be described thus: cytotoxicity in KRAS-transformed pancreatic duct cells, primary screen, cell-based, fluorescence, HTS (AID 431).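 Note: 0% = DMSO solvent wells and 100% = doxorubicin-treated wells.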 The settings on record: HPDE-C7K KRASV12 cells, Alamar Blue viability, 48 h; at 10 µM; active compounds read high.
With `COc1cc(NC(=O)Nc2cccc(Cl)c2)c(OC)cc1NC(=O)CN1CCCCC1`, the cytotoxicity was 89.7% (active).

Turning to `CCc1ccc(-c2cn(-c3nc(C)cc(C)n3)c(=N)o2)cc1`, the cytotoxicity was 54.8% (active).

`c1ccc(Nc2ccccc2Nc2ccccn2)nc1`: the cytotoxicity is -10.1% (inactive).

Take `N#Cc1ccc(CSc2nnc(-c3ccccn3)n2-c2ccccc2)cc1`: the cytotoxicity was 10.8% (inactive).

Consider `Cc1ccc(N2CC(C(=O)N3CCN(C(=O)c4ccco4)CC3)CC2=O)cc1` (stereo unspecified), for which the cytotoxicity is 52.5% (active).

Consider `Cc1sc(NC(=O)c2ccco2)c(C(c2ccncc2)N2CCOCC2)c1C` (stereo unspecified), for which the cytotoxicity was -8.8% (inactive).

For the molecule `Cn1c(-c2ccc3c(c2)OCO3)cnc1NC(=O)CCC(=O)NCCc1ccccc1`, the cytotoxicity is -0.9% (inactive).

Consider `O=C(N1CCN(c2ccccn2)CC1)N1c2ccccc2Sc2ccccc21`, for which the cytotoxicity is 66.6% (active).

As for `CCC(=O)N(CCc1ccccc1C)Cc1cc2cc3c(cc2[nH]c1=O)OCO3`, the cytotoxicity was -20.6% (inactive).

In the case of `Cc1ccc(/C(O)=C2\C(=O)C(=O)N(c3cc(C)on3)C2c2cccc(Br)c2)cc1` (stereo unspecified), the cytotoxicity was 48.2% (inactive).

Consider `COc1ccc2cc(CN(Cc3ccco3)Cc3nnnn3C3CCCCC3)c(=O)[nH]c2c1`, for which the cytotoxicity is 22.4% (inactive).

As to `CCOC(=O)N1CCN(C(=O)COc2ccc(S(=O)(=O)NC3CCCCC3)cc2C)CC1`, the cytotoxicity is -6.6% (inactive).

For the molecule `COC(=O)c1ccc(CN(c2ccc(C)cc2)S(=O)(=O)c2ccc3c(c2)OCCO3)o1`, the cytotoxicity is 7.1% (inactive).

Consider `O=S(=O)(NCCO)c1cccc2cccnc12`, for which the cytotoxicity was -9.3% (inactive).

As for `Cc1ccc(S(=O)(=O)C(C#N)c2nc3ccccc3nc2N2CCCCC2)cc1` (stereo unspecified), the cytotoxicity is 0.6% (inactive).

`COCCn1c(SCC#N)nnc1-c1ccccc1O`: the cytotoxicity is -24.2% (inactive).

Take `O=C(Nc1ccncc1)c1ccccc1F`: the cytotoxicity is -14.5% (inactive).

As to `O=C(NCC1(N2CCOCC2)CCCCC1)c1ccc(Cl)c(S(=O)(=O)NCc2ccco2)c1`, the cytotoxicity was -5.8% (inactive).

In the case of `COc1ccc(C(NC(C)=O)c2ccc3cccnc3c2O)c(OC)c1` (stereo unspecified), the cytotoxicity is -6.2% (inactive).

`CC(=O)c1sc(NC(=O)C=C(C)C)nc1C`: the cytotoxicity is -0.4% (inactive).

As for `COc1ccccc1-n1c(SC)nc(O)cc1=O`, the cytotoxicity was 6.5% (inactive).

For `CSc1nc(N)nc(SCC(=O)C23CC4CC(CC(C4)C2)C3)c1C#N`, the cytotoxicity was 76.6% (active).

Take `N#Cc1c(-c2ccco2)nc(SCc2ccc(F)cc2)[nH]c1=O`: the cytotoxicity was 68.9% (active).

`O=C(O)c1[nH]c2ccc(Cl)cc2c1CC(=O)N1CCN(c2ccccc2)CC1`: the cytotoxicity was 8% (inactive).

With `COc1ccc(OC)c(NC(=O)CC(NCCC2=CCCCC2)C(=O)O)c1` (stereo unspecified), the cytotoxicity is -16.9% (inactive).

Regarding `CCOC(=O)c1sc(NC(=O)CSc2nnnn2-c2ccccc2)nc1C`, the cytotoxicity was 9.6% (inactive).

Consider `COc1cccc(-c2nnc(NC(C)=O)o2)c1`, for which the cytotoxicity is 9.5% (inactive).

For `CCN(CC)c1ccc(NC(=O)Nc2cccc(C(C)=O)c2)cc1`, the cytotoxicity was 16.4% (inactive).

For the molecule `CCN(CC)c1ccc(NC(=O)c2cccc(OC)c2)c(C)c1`, the cytotoxicity is 55.4% (active).

Consider `O=C(Oc1cccc2cccnc12)c1cccc(-n2cnnn2)c1`, for which the cytotoxicity is 23.3% (inactive).

For `c1cn2cc(CN3CCOCC3)nc2s1`, the cytotoxicity was -3.4% (inactive).

With `CCc1ccccc1NC(=O)C(CC)Sc1nc2cc3c(cc2c(=O)n1Cc1ccco1)OCO3` (stereo unspecified), the cytotoxicity was 10.9% (inactive).

As for `O=c1[nH]c(=O)n([C@H]2C[C@H](O)[C@@H](CO)O2)cc1F`, the cytotoxicity is 55.6% (active).

Turning to `CCN1CCN(c2ncc(C(=O)Nc3cc(Cl)ccc3OC)c3ccccc23)CC1`, the cytotoxicity is 75.3% (active).

As to `Cc1nnc(Sc2nc(Sc3nnc(C)s3)nc(N3CCN(C)CC3)n2)s1`, the cytotoxicity is 102% (active).

On to `COc1cc(NCCCC(C)N)c2ncccc2c1` (stereo unspecified), for which the cytotoxicity is 4.4% (inactive).

On to `COc1ccc(C2=NOC(C(=O)NCc3ccc(F)cc3)C2)cc1` (stereo unspecified), for which the cytotoxicity is 43% (inactive).

Take `COc1ccccc1N1CCN(CC(O)COc2c(OC)cccc2OC)CC1` (stereo unspecified): the cytotoxicity is 3.7% (inactive).

As for `O=C(Nc1ccc2nn(-c3ccccc3)nc2c1)c1ccc(Br)o1`, the cytotoxicity was 13.2% (inactive).

In the case of `COc1cc(C2Nc3cccc4cccc(c34)N2)cc(OC)c1O`, the cytotoxicity is 41.5% (inactive).

On to `CCOC(=O)c1cnn(-c2ccccc2)c1NC(=O)c1cccs1`, for which the cytotoxicity is 0.1% (inactive).

Take `C=CCn1c(=O)c(C(=O)Nc2nnc(C)s2)c(O)c2ccccc21`: the cytotoxicity is 9.1% (inactive).

On to `COCCNC(=O)c1ccc(NS(C)(=O)=O)cc1`, for which the cytotoxicity was -8% (inactive).

Regarding `CCOC(=O)C(CCSC)NC(=O)CN` (stereo unspecified), the cytotoxicity is -9.8% (inactive).

For `O=C(c1ccccc1)c1coc2ccc(O)c(Cl)c12`, the cytotoxicity was -15% (inactive).

On to `Cc1ccccc1-c1nnc(-c2ccc(Br)cc2)o1`, for which the cytotoxicity was 0.4% (inactive).

For `Clc1ccc2[nH]c3c(NCC4CCCO4)ncnc3c2c1` (stereo unspecified), the cytotoxicity is 57.6% (active).

In the case of `COc1ccc2nc(-c3ccccc3)[nH]c2c1`, the cytotoxicity is -5.2% (inactive).

`COc1ccc(C2=NOC(C(=O)NCc3ccc(F)cc3)C2)cc1OC` (stereo unspecified): the cytotoxicity was 58.9% (active).

Turning to `CCn1c(=O)c(C(=O)NCCNCCO)c(O)c2ccccc21`, the cytotoxicity is 13.9% (inactive).

`O=C(Nc1ccccc1Cl)c1c(F)c(F)c(F)c(F)c1F`: the cytotoxicity is 0.3% (inactive).

With `Nc1c(C(=O)NC2CCCC2)c2nc3ccccc3nc2n1N`, the cytotoxicity was 10.7% (inactive).

On to `O=c1[nH]c(C(F)(F)F)nc2ccccc12`, for which the cytotoxicity was -18.7% (inactive).

On to `Cc1cc(O)ccc1Nc1nc(-c2sc(N)nc2C)cs1`, for which the cytotoxicity is 13% (inactive).

Regarding `CC1CCN(CC(O)COc2ccc(F)cc2)CC1` (stereo unspecified), the cytotoxicity is -1.9% (inactive).

For the molecule `Cn1cc(C(=O)N2CCN(C(=O)c3ccco3)CC2)c2c3ccccc3n(C)c2c1=O`, the cytotoxicity is -0.8% (inactive).

Consider `O=C(Nc1ccccc1N1CCN(C(=O)c2ccccc2)CC1)c1cc2ccccc2o1`, for which the cytotoxicity is -7.4% (inactive).

For the molecule `Cc1nnc2sc(-c3csc4c3CCCC4)nn12`, the cytotoxicity was 3.5% (inactive).

Regarding `CS(=O)(=O)N1CCN(c2nc(-c3ccccc3)cs2)CC1`, the cytotoxicity is 11.2% (inactive).

For the molecule `CCOC(=O)C(CCC#N)(CCC#N)C(=O)OCC`, the cytotoxicity was -1.4% (inactive).

For `CC1CCN(S(=O)(=O)c2ccc(NC(=O)c3cccs3)cc2)CC1`, the cytotoxicity was 15.7% (inactive).

Regarding `CCCCC(=O)c1c(O)c2ccccc2oc1=O`, the cytotoxicity is 17.2% (inactive).

Take `Cn1c(=O)c2c(nc(SCC(=O)O)n2Cc2cccc(C(F)(F)F)c2)n(C)c1=O`: the cytotoxicity is -7.6% (inactive).

On to `Nc1cccc(-c2nc3ccc(N)cc3s2)c1`, for which the cytotoxicity is 50.7% (active).

Turning to `COc1ccccc1NC(=O)CN1CCC(n2nnc3cc(F)ccc32)CC1`, the cytotoxicity is -3.1% (inactive).

For `CCOC(=O)c1oc2c(C)c(O)ccc2c(=O)c1-c1nncn1-c1ccccc1`, the cytotoxicity is -6.3% (inactive).
